Some test systems named below: NCI-H23 lung; NCI-H322M lung; HOP-62 NSCLC; NCI-H460 lung; HOP-92 NSCLC; NCI-H522 lung; A549/ATCC NSCLC; 786-0 renal; COLO 205 colon; DU-145 prostate; K-562 leukemia; MALME-3M melanoma; MDA-MB-231 breast; RXF 393 renal; SF-268 CNS; SF-539 CNS; UACC-257 melanoma; M14 melanoma; HCT-15 colon; SF-295 CNS.
Holding throughout (assay): NCI-60 one-dose screen, 48 h (100 = growth as untreated, 0 = no growth, -100 = all killed)
Holding throughout (conditions): 10 µM unless noted

Structures are written as SMILES. The panel holds about 83,000 compounds, 20% with a hit somewhere; the sample as a whole holds those more often.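 Testing used 96-well plates and a 48-hour single-concentration exposure. Example: -40 means 40% of the starting cells died.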 Values without a mark were called inactive. Calls of active or inactive are those of the source. How the source made its calls: active means growth percent below 10; inactive means the rest.

As for `COc1cc(-c2c3c(c(Br)n2Cc2ccccc2)-c2nc(N)sc2CC3)cc(OC)c1OC`, the growth with NCI-H23 lung is 98.2%; in the test with NCI-H322M lung, 77.7%; with HOP-62 NSCLC it was 88.5%; in the test with NCI-H460 lung, 94%; in the test on HOP-92 NSCLC, 76.4%; in the test on NCI-H522 lung, 38.4%. Besides, the growth is 82.9% in the test on A549/ATCC NSCLC; 86% in the test on 786-0 renal; 108% in the test with COLO 205 colon; 108% in the test on DU-145 prostate; 47.7% with K-562 leukemia; 81% with MALME-3M melanoma. The growth in the test on MDA-MB-231 breast is 68.6%; in the test on RXF 393 renal it was 90.5%; with SF-268 CNS it was 88.2%; with SF-539 CNS it was 98.1%; in the test on UACC-257 melanoma, 93.6%; in the test with M14 melanoma, 90.3%. The growth with HCT-15 colon was 85%.

On to `COc1ccc(C(O)(CCC(C)C)C(CN2CCOCC2)c2ccc(Cl)cc2)cc1` (stereo not given), for which the growth is 74.6% with NCI-H23 lung; 88.3% in the test on NCI-H322M lung; 63.6% with HOP-62 NSCLC; 86.8% with NCI-H460 lung; 77.8% in the test on HOP-92 NSCLC; -16.9% (active) with NCI-H522 lung. Besides, the growth in the test on A549/ATCC NSCLC was 62.4%; in the test on 786-0 renal, 73.3%; in the test with COLO 205 colon it was 76.4%; in the test on DU-145 prostate it was 73.8%; in the test on K-562 leukemia it was 15.3%; in the test with MALME-3M melanoma it was 39.2%. The growth in the test on MDA-MB-231 breast is 68.5%; with RXF 393 renal it was 88.3%; in the test with SF-268 CNS, 80.2%; in the test on SF-539 CNS, 64.7%; in the test on UACC-257 melanoma, 69.4%; in the test on M14 melanoma, 37.1%. In the test on HCT-15 colon, the growth was 35.6%.

As for `COC(=O)[C@H]1CCCN1C(=O)[C@H]1CCCN1C(=O)[C@H](Cc1c[nH]c2ccccc12)NC(=S)Nc1cc(C(F)(F)F)cc(C(F)(F)F)c1`, the growth in the test on NCI-H23 lung is 65.2%; with NCI-H322M lung, 78.4%; with HOP-62 NSCLC, 74.5%; with NCI-H460 lung, 22.1%; in the test with HOP-92 NSCLC, 88.8%; in the test on NCI-H522 lung it was 68.6%. Besides, the growth was 35% in the test on A549/ATCC NSCLC; 58.3% in the test with 786-0 renal; -34.8% (active) with COLO 205 colon; 64.6% with DU-145 prostate; 34.7% with K-562 leukemia; 70.5% in the test with MALME-3M melanoma. Further, the growth was -38.5% (active) in the test on MDA-MB-231 breast; 64.8% in the test with RXF 393 renal; 47.8% with SF-268 CNS; 74.3% with SF-539 CNS; 67.9% in the test with UACC-257 melanoma; 56% with M14 melanoma. For the same compound, the growth in the test on HCT-15 colon is 70.4%.

Take `O=C(NCCCN1CCC(N2CCCCC2)CC1)C1=Cc2cc(Br)ccc2OC1`: the growth with NCI-H23 lung is 56.2%; with NCI-H322M lung it was 69.2%; in the test with HOP-62 NSCLC, 87.9%; in the test with NCI-H460 lung, 13.8%; in the test with HOP-92 NSCLC it was 80.7%; with NCI-H522 lung, 31%. Moreover, the growth is 49.1% with A549/ATCC NSCLC; 53.5% in the test on 786-0 renal; 46.1% with COLO 205 colon; 68.7% with DU-145 prostate; 14.8% in the test with K-562 leukemia; 97.9% in the test with MALME-3M melanoma. In addition, the growth in the test on MDA-MB-231 breast was 17.6%; in the test with RXF 393 renal, 52.3%; with SF-268 CNS, 50.2%; in the test with SF-295 CNS, 3.29% (active); in the test on SF-539 CNS it was 87.4%; in the test with UACC-257 melanoma it was 59.8%. In addition, the values for the growth in the test with M14 melanoma and in the test with HCT-15 colon were 38.7% and 41.1%, respectively.

Consider `CCCC(c1nnnn1C1CCCCC1)N1CCN(C(=O)c2ccco2)CC1` (stereo not given), for which the growth with NCI-H23 lung is 71%; in the test on NCI-H322M lung, 97.5%; with HOP-62 NSCLC, 79.2%; with NCI-H460 lung, 40.6%; in the test on HOP-92 NSCLC, 47.6%; in the test with NCI-H522 lung, 62.5%. For the same compound, the growth in the test on A549/ATCC NSCLC was 55.2%; in the test with 786-0 renal it was 74.9%; with COLO 205 colon it was 73.4%; in the test on DU-145 prostate, 69.7%; in the test with K-562 leukemia, 9.87% (active); in the test on MALME-3M melanoma, 53.2%. The growth with MDA-MB-231 breast was 63.9%; in the test with RXF 393 renal, 65.1%; with SF-268 CNS it was 60.8%; in the test with SF-539 CNS, 65.7%; in the test on UACC-257 melanoma, 82.5%; with M14 melanoma it was 30.5%. Moreover, in the test with HCT-15 colon, the growth is 45.5%.

Consider `O=Nc1c(O)ccc2ccccc12.O=Nc1c(O)ccc2ccccc12.O=Nc1c([O-])ccc2ccccc12.[Fe+3]`, for which the growth in the test with NCI-H23 lung was 87%; in the test on NCI-H322M lung it was 104%; in the test with HOP-62 NSCLC, 87.6%; in the test on NCI-H460 lung, 105%; with HOP-92 NSCLC, 94.5%; with NCI-H522 lung it was 103%. In addition, the growth in the test with A549/ATCC NSCLC is 106%; in the test on 786-0 renal, 115%; in the test with COLO 205 colon it was 103%; in the test on DU-145 prostate it was 125%; in the test on K-562 leukemia, 115%; in the test with MALME-3M melanoma it was 95.8%. Further, the growth in the test on MDA-MB-231 breast is 86.9%; with RXF 393 renal it was 110%; in the test with SF-268 CNS, 106%; in the test on SF-539 CNS it was 96%; in the test with UACC-257 melanoma, 110%; in the test on M14 melanoma, 97.2%. For the same compound, the growth in the test on HCT-15 colon was 105%.

For the origin of these results see PubChem BioAssay (NCI).
